Bioassay records deposited in PubChem BioAssay by National Center for Advancing Translational Sciences (NCATS).
Compounds with a hit are over-represented: about 19% of the library has one in this group of screens.
HT1080NT lethal – kills 2HG-producing HT-1080-NT fibrosarcoma cells. actives 1.6% (n = 360,000). Potency, µM (titrated, usually from 46.1 µM), for inactives: at the top dose activity, negative = less viability, actives largely listed as cytotoxic. HT-1080-NT fibrosarcoma viability, CellTiter-Glo ATP luminescence, 48 h;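 also: NT is the 2HG producing partner of a matched IDH1 knockdown line; potency is read from the fitted curve at half-maximal effect; 0% = DMSO-treated cells and -100% = media-only wells without cells; nearly all actives have a fitted effect of over 55% in size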
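Read-out is CellTiter-Glo luminescence after 10 minutes at room temperature, following 48 hours' compound treatment of HT-1080-NT cells (750 cells/well, RPMI, 5% FBS, 37 degrees C).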
HT1080 IDH1KD tx – HT-1080 IDH1 knockdown cell toxicity (counter line) | HT-1080 IDH1 knockdown viability, ATP luminescence, 48 h | actives 2% (n = 360,000) | Potency, µM (titrated, usually from 46.1 µM), without a hit: at the top dose activity, negative = toxicity, usual class: cytotoxic;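 also: potency is read from the fitted curve at half-maximal effect; 0% = DMSO wells and -100% = cell-free medium wells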
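HT-1080-IDH1KD cells (IDH1 knocked down), 750/well in RPMI with 5% FBS, treated with compound 48 h at 37 degrees C. Viability by CellTiter-Glo luminescence, normalised to DMSO and no-cell wells; concentration-response curves classed.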
DT40 TDP1 CPT – DT40-hTDP1 cell growth loss with CPT; chicken DT40 Tdp1-/-;hTDP1 cells + 20 nM CPT, ATP luminescence, 48 h; Potency, µM (doses to about 46.2 µM), inactives show top-dose activity change, negative = growth inhibition, most hits filed as inhibitors; actives 12% (n = 420,000); also: potency is read from the fitted curve at half-maximal effect; nearly all actives have a fitted effect of over 55% in size
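Chicken DT40 Tdp1-/- cells complemented with human TDP1, 400 cells/well, exposed to compounds plus 20 nM camptothecin for at least 48 h at 37 C; viability read as ATP content by CellTiter-Glo luminescence.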
DT40 TDP1 no CPT – qHTS for Inhibitors of human tyrosyl-DNA phosphodiesterase 1 (TDP1): qHTS in cells in absence of CPT. Potency, µM (doses to about 46.2 µM), for inactives: at the highest dose activity change, negative = growth inhibition, most hits filed as inhibitors. actives 15% (n = 420,000). AID 686978, 2013. DT40 Tdp1-/- hTDP1 cells, no CPT, ATP luminescence, 48 h; also: potency is read from the fitted curve at half-maximal effect; nearly all actives have a fitted effect of over 55% in size
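A cellular qHTS used chicken DT40 cells lacking endogenous Tdp1 but carrying stably transfected human TDP1. Compounds were applied without camptothecin, and cell growth kinetics were judged by ATP-dependent luminescence after ≥48 hr.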
IL1B secr inh – inhibitors of inflammasome signaling (IL-1 beta secretion); THP-1 LPS/ATP IL-1B secretion, AlphaLISA, 16 h; hits give low values; activity change, % at 57.5 µM; actives 4.7% (n = 360,000); AID 743279; in the data active = activity change below about -50%; inconclusive = mostly about -30% to -49%
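THP-1 cells pretreated 1 hr with compounds (up to 57.5 uM final), then stimulated with LPS (250 ng/mL final) plus ATP (1.25 mM final); secreted IL-1B measured by AlphaLISA after 16 hr, decreased signal indicating inhibition.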
Numbers without * were called inactive; u = inconclusive; x = not tested or not shown; [ ] = another dose, or the depositor's remark. Unless noted, calls follow the shape of the dose curve; as a rule, active = well fitted curve in the direction sought with a large enough effect; inconclusive = small, poorly fitted or top-dose-only effect, or another doubt; inactive = no such curve, though single readings can be large; an effect the other way counts as inactive or inconclusive. Unless noted, % is scaled to controls: 0 for no effect and ±100 for the full control effect.

SMILES | HT1080NT lethal | HT1080 IDH1KD tx | DT40 TDP1 CPT | DT40 TDP1 no CPT | IL1B secr inh
Clc1ccccc1C1=Nn2c(nnc2-c2ccncc2)SC1 | -29.2% | -10.3% | 6.51µM* | 10.3µM* | -85.6*
COc1ccc(/C=C/C(=O)c2cc(F)ccc2OC(=O)c2ccc(OC)c(OC)c2)cc1OC | u | u | u | -68.8% | -29.1
CN(C(=O)COC(=O)c1cc([N+](=O)[O-])ccc1Cl)c1ccccc1 | 20.3% | 18.0% | 5.4% | -13.5% | u
CCc1ccccc1NC(=O)N1CC(C)Sc2ccccc21 (stereo unspecified) | x | x | 20.6µM* | u | x
COC(=O)CSc1cccc2c1C(=O)CC2c1ccccc1 (stereo unspecified) | 0.0% | 4.5% | 6.3% | -5.6% | -11.7
COc1ccc(Cn2c(=O)[nH]c3cc(C(=O)N4CCN(c5ccc(C(C)=O)cc5)CC4)ccc3c2=O)cc1 | -13.4% | -12.1% | u | 14.6µM* | 26.8
O=S(=O)(c1ccccc1)N1CCC2(CCN(c3ccncc3)CC2)CC1 | x | x | 11.6µM* | 13µM* | x
O=C(Nc1nc2ccccc2n1CCN1CCOCC1)c1ccc(COc2ccccc2Br)o1 | -11.5% | u | u | u | -95.0*
O=C(Nc1ccccc1)C1=C[C@@H](c2ccc3c(c2)OCO3)C[C@@H](OCCCCO)O1 | 6.7% | 0.9% | -22.9% | -12.9% | -15.8
Cc1cccn2c(=O)c(C=C(C#N)C#N)c(N3CCN(c4cccc(Cl)c4)CC3)nc12 | 8.2% | 8.7% | -19.6% | u | -74.8*
Cc1ccc(-c2nc(CCNC(=O)C(=O)Nc3ccc(C)cc3C)cs2)cc1 | x | x | -2.8% | -19.9% | x
CN(C)CC1CCCCC1OC(=O)/C=C/c1ccc(Cl)cc1Cl (stereo unspecified) | -28.9% | -14.7% | u | u | -79.3*
CN(C)c1ccc(C(=O)N2CCC2(C)C(=O)O)cc1 (stereo unspecified) | 17.4% | 0.0% | 1.8% | 0.5% | -2.9
COc1cc(C(=O)N2CCN(c3ccc(C)cc3C)CC2)cc(OC)c1OC | 4.61µM* | 5.8µM* | 2.91µM* | 3.66µM* | 95.0
COc1cccc(CNc2cnc3ccccc3c2)c1O | u | 5.8%[9.24 µM] | 11.6µM* | 16.4µM* | -54.3*
COc1cccc(CNC(=O)CCc2cn(Cc3ccccc3Cl)c3ccccc23)c1 | x | x | u | 18.4µM* | x
N#C/C(=C/c1ccc(-c2ccc(S(=O)(=O)N3CCOCC3)cc2)o1)C(=O)NC1CC1 | -21.2% | -7.3% | -107.3% | 14.6µM* | u
O=c1cc(C(F)(F)F)[nH]c2ccc(C(F)(F)F)cc12 | u | u | 7.31µM* | 0.731µM* | u
COc1ccccc1N1CCN(C(=S)NC(=O)c2ccc([N+](=O)[O-])cc2)CC1 | -13.4% | -26.3% | 20.6µM* | 20.6µM* | -4.1
CN1CCN(c2ncc3nc(-c4ccccc4)c(=O)n(CCC#N)c3n2)CC1 | x | x | u | 16.4µM* | x
Cc1cccc(C)c1NC(=O)CCCn1nc(C)c2c(C)n(-c3ccccc3)nc2c1=O | -0.8% | 6.9% | -6.2% | 24.1% | -8.8
COc1ccc(-c2cc(C(=O)N3CCN(c4ncccn4)CC3)c3ccccc3n2)cc1OC | -15.1% | -1.9% | u | u | u
CC1(C(=O)NC2CCCCCC2)CCN1C(=O)Cc1ccc(-c2ccccc2)cc1 (stereo unspecified) | u | u | u | 14.6µM* | -8.3
CC1CCC(NC(=O)c2ccc3c(c2)N(Cc2cccc(F)c2)C(=O)c2ccccc2S3)CC1 (stereo unspecified) | x | x | -19.5% | u | x
